Source: ChEMBL document CHEMBL4513146, “CO-ADD screening of Karazin Kharkiv National University (Ukraine) compounds”
Results with a measured potency or affinity are listed apart.

How the values were obtained:
Klebsiella pneumoniae = settings: Concentration 32 ug.mL-1;; ASSAY_TEST Inhibition of Bacterial Growth; detection method Absorption (OD600); MEDIA CAMHB; plate type 384well; NBS; CORNING #3640; time 18 hr
Candida albicans = settings: Concentration 32 ug.mL-1; ASSAY_TEST Inhibition of Fungal Growth; detection method Absorption (OD530)
Cryptococcus neoformans = settings: Concentration 32 ug.mL-1; ASSAY_TEST Inhibition of Fungal Growth; detection method Resazurin; Absorption (OD600-OD570); plate type 384well; NBS; CORNING #3640

Row | SMILES | Inhibition (Klebsiella pneumoniae) | Inhibition (Candida albicans) | Inhibition (Cryptococcus neoformans)
1 | CCc1ccccc1Sc1nccn2c(=O)n(CC(=O)Nc3ccc(Br)cc3)nc12 | 22.46% | 14.92% | -1.52%
2 | COC(=O)c1ccc(NC(=O)Cn2nc3c(Oc4ccccc4C)nccn3c2=O)cc1 | -1.16% | 1.31% | -4.07%
3 | O=c1c2sccc2n2c(=O)n(Cc3ccccc3Cl)nc2n1Cc1cccs1 | -3.57% | 32.61% | -5.81%
4 | COc1ccc(NC(=O)Cn2nc3ccc(Sc4ccccc4)nn3c2=O)cc1 | 3.54% | 3.37% | -9.77%
5 | CCOc1ccc(-n2ccn3c(SC(C)C(=O)Nc4ccc5c(c4)OCCO5)nnc3c2=O)cc1 (stereo not given) | 14.39% | 0.98% | -16.53%
6 | Cc1[nH]c2ccccc2c1C(=O)CSc1nnc2c(=O)n(-c3ccc(Br)cc3)ccn12 | 4.84% | 1.31% | -12.52%
7 | COc1ccc(NC(=O)Cn2c(=O)c3nnc(C)n3c3ccccc32)cc1Cl | 11.31% | 0.53% | -20.99%
8 | COc1cccc(Oc2nccn3c(=O)n(CC(=O)Nc4ccc(C(C)C)cc4)nc23)c1 | -4.77% | 3.55% | -2.79%
9 | Cc1cc(Nc2ccc(F)cc2)nc2nn(CCc3ccccc3)c(=O)n12 | 16.97% | 1.44% | -10.99%
10 | COC(=O)c1cccc(NC(=O)Cn2nc3ccc(-c4ccc(C)c(C)c4)nn3c2=O)c1 | 6.94% | 2% | -13.54%
